The whole screen tested about 320,000 compounds, of which about 2,100 (0.66%) were called active. Inconclusive results (about 53%) are left out. Calls come from the whole dose curve; as a rule, active = well fitted inhibition curve with a large enough effect in the signal ratio, with a control signal flat (not every such curve was filed as active); inconclusive = small, poorly fitted or top-dose-only effect, or effect the other way, or a change in a side signal; inactive = flat fitted curve, though single readings scatter; the % refers to the signal ratio. This excerpt belongs to a sample that is enriched for actives.
Potency is the fitted concentration of half-maximal effect.

The assay can be described thus: qHTS Assay for Lipid Storage Modulators in Drosophila S3 Cells.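 For cell number change: cells counted by Cell Tracker Red CMTPX staining in the red channel.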 Conditions: BODIPY lipid droplet fluorescence, 18-24 h, cells fed with added oleic acid; cell number change: measured here: cell count max response; series mostly up to 46.1 µM. The method in brief:
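Drosophila S3 cells got compounds at several concentrations plus oleic acid (400 uM solution). Laser-scanning cytometry with 488 nm excitation read lipid droplets at 500-530 nm and cells at 575-640 nm. Percent activity was relative to 20 uM Triacsin C.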
On the technique in general: In qHTS, concentration-response curves come from the screen itself.
`Nc1nc(-c2ccccc2)c(-c2ccccc2)o1`: the Potency result is “inactive” and the cell number change stood at 3.44%.

Take `O=C(COC(=O)C1CCCN1C(=O)c1cccs1)Nc1ccc2c(c1)OCO2` (stereo not given): the Potency result was “inactive” and the cell number change worked out at 11.1%. Taken in the same sequence, the figures for `CC1(C)CC(NC(=O)c2cc(S(=O)(=O)N3CCOCC3)c(Cl)cc2Cl)CC(C)(C)N1` were “inactive” and -3.63%. In the same order, the values of `CN1CCCN(C(=O)c2c(F)cccc2Cl)CC1` are 1.64 µM (active) and -3.31%. Regarding `COc1ccc(OC)c(NC(=O)c2cc(-c3ccc(C)cc3O)n[nH]2)c1`, the Potency result is “inactive” and the cell number change turned out to be 2.51%. With `O=C(CCN1CCCCC1)Nc1cccc(Cl)c1`, the Potency was 25.9 µM (active) and the cell number change is -28.1%. In the same order, the values of `O=C(OCC(=O)N1CCCC1)c1cc(Cl)ccc1Cl` are “inactive” and 4.05%. For the molecule `O=C(NCc1nc2ccccc2[nH]1)C1=C[C@H](c2csc3ccccc23)C[C@H](OCc2ccc(CO)cc2)O1`, the Potency result is “inactive” and the cell number change is 13.4%. Taken in the same sequence, the figures for `CC1(C)OC(=O)CC1C(=O)NCc1ccccc1` (stereo not given) were 1.84 µM (active) and 7.5%. Turning to `CC(NC(=O)c1ccco1)c1nc(-c2ccc(Cl)cc2)no1` (stereo not given), the Potency result is “inactive”.

`CC(C)Oc1ccc(CNC(=O)Cn2c(=O)c3cccn3c3cccnc32)cc1`: the Potency entry is “inactive” and the cell number change was found to be -16.2%.

As to `COc1ccc(C(=O)N(Cc2ccco2)Cc2cccs2)c(O)c1`, the Potency entry is “inactive” and the cell number change is 11%.

Turning to `O=C(COc1ccccc1)NC(NC(=S)Nc1ccccc1C(=O)O)C(Cl)(Cl)Cl` (stereo not given), the Potency entry was “inactive” and the cell number change is -4.52%. In the case of `CCc1cccc2cc3c(N)c(C(=O)Nc4ccc(S(=O)(=O)N5CCCC5)cc4)sc3nc12`, the Potency is 5.8 µM (active) and the cell number change worked out at 0.905%. Taken in the same sequence, the figures for `N#Cc1ccccc1OCC(=O)Nc1ccc2c(c1)OCCCO2` were “inactive” and 0.833%. In the case of `CCOc1ccc(-c2ccc(NS(=O)(=O)c3ccc([N+](=O)[O-])cc3)cc2)nn1`, the Potency entry was “inactive” and the cell number change amounted to 0.33%. Taken in the same sequence, the figures for `O=S(=O)(Nc1cccnc1)c1ccc(Br)c2ccccc12` were 7.31 µM (active) and -5.22%. Taken in the same sequence, the figures for `O=C(O)c1ccc(-c2nnc(-c3ccccc3)o2)cc1` were “inactive” and 25.5%. Taken in the same sequence, the figures for `O=C(Nc1ccc(F)c(F)c1)c1ccc2c(c1)OCO2` were “inactive” and -8.99%. With `C(=N\Nc1ccc(-n2ccnc2)nn1)/c1ccccc1`, the Potency result was “inactive”. `COCCNC(=S)Nc1ccc(S(=O)(=O)Nc2ncccn2)cc1`: the Potency result was “inactive”. Consider `COc1cc(NC(=O)C2=CC(c3ccc(C)cc3)=NS(=O)(=O)N2C)cc(OC)c1OC`, for which the Potency is 1.46 µM (active) and the cell number change was -6.34%.

For the molecule `Cc1ccc(-n2ncc3c2CC(C)(C)CC3NC(=O)CCn2cncn2)cc1` (stereo not given), the Potency result was “inactive” and the cell number change is -18.7%.

Consider `Cc1ccc(NC(=O)c2cccc(N3C(=O)C4C5CCC(C5)C4C3=O)c2)c(C)c1` (stereo not given), for which the Potency result was “inactive” and the cell number change worked out at 26.1%. Take `CCCN(CC(=O)Nc1ccccc1C)C(=O)c1ccc(N2CCCCC2)c([N+](=O)[O-])c1`: the Potency entry is “inactive” and the cell number change was determined as -25%. For the molecule `Cc1ccc(CSCC(=O)N(C)CC(=O)Nc2ccc(C)cc2)cc1`, the Potency result is “inactive” and the cell number change was determined as 15.6%. With `CCN(CC)CCn1c2ccccc2c2nc3ccc([N+](=O)[O-])cc3cc21`, the Potency result is “inactive” and the cell number change is 8.11%. For `O=C1C2C(C(=O)N1Cc1cccnc1)C1C=CC2C12CC2` (stereo not given), the Potency entry was “inactive” and the cell number change was found to be -2.7%. In the same order, the values of `Cc1ccc(-c2nnc(SCC(=O)NC3CC3)o2)cc1` are 29.1 µM (active) and 10.3%. In the same order, the values of `O=C(Nc1ccc(O)cc1)N1CCOCC1` are “inactive” and 20%.

For the molecule `C=CCn1c(SCC(N)=O)nc2sc3c(c2c1=O)CCC3`, the Potency result was “inactive” and the cell number change was -3.38%.

For the molecule `CCOc1ccc(S(=O)(=O)N/N=C(\C)C2CCCCC2)cc1`, the Potency was 20.6 µM (active) and the cell number change worked out at -18.4%. Taken in the same sequence, the figures for `CC1Sc2ccc(S(=O)(=O)NCCc3ccccc3)cc2NC1=O` (stereo not given) were “inactive” and -2.36%. For `COc1cccc(C(=O)Nc2ccc3ccccc3c2)c1`, the Potency result was “inactive” and the cell number change worked out at 24%.

Turning to `Cc1nn(CCC(=O)N2CCN(S(=O)(=O)c3ccccc3)CC2)c(C)c1C`, the Potency entry is “inactive” and the cell number change came out at 24.4%. Take `CCOC(=O)c1c(C)nc2ccccc2c1C`: the Potency result is “inactive”. For `CCOc1ccc(NC(=O)CSc2nc(=O)n(Cc3cccnc3)c3c2CCC3)cc1`, the outcome was “inactive [at 0.0737 µM]”. As to `Cc1c(C(=O)N2CCCC2)sc(NC(=O)c2ccco2)c1C#N`, the Potency entry is “inactive” and the cell number change is -19.3%. As to `COc1ccccc1NC(=O)N1CCCC(CNC(=O)c2ccccc2Cl)C1` (stereo not given), the Potency entry was “inactive” and the cell number change amounted to 21.5%.

Turning to `CCc1ccccc1N(CC(=O)NCc1ccco1)C(=O)CCC(=O)Nc1nccs1`, the Potency result was “inactive” and the cell number change is 6.09%. For the molecule `CCOC(=O)Cc1csc(SCC(=O)Nc2ccc(C)cc2F)n1`, the Potency entry was “inactive” and the cell number change was -11%. `COc1ccc(CN2CCCC(C(=O)N3CCCCC3)C2)c(OC)c1` (stereo not given): the Potency was 18.4 µM (active) and the cell number change came to -9.62%. In the same order, the values of `COc1cc(C(=O)OCC(=O)N2CCCCC2C)cc(NC(=O)c2cccs2)c1OC` (stereo not given) are “inactive” and 7.36%.

`COc1ccc2c(c1)C(=O)N1[C@H]3c4cc(C)ccc4OC[C@@H]3[C@H](c3ccccc3)[C@]1(C)C(=O)N2`: the Potency result was “inactive” and the cell number change is 11.4%. `CCCc1nnc(NC(=O)CS(=O)(=O)c2ccccc2)s1`: the Potency entry is “inactive” and the cell number change is -20%. For the molecule `Cc1ccc2cc(C(c3nnnn3C3CCCC3)N(Cc3ccccc3)Cc3ccco3)c(=O)[nH]c2c1` (stereo not given), the Potency result is “inactive” and the cell number change is -7.33%. Taken in the same sequence, the figures for `COc1ccc(NC(=O)CN(C)C(=O)CSCc2ccc(C)cc2)cc1` were 10.3 µM (active) and -11%. Consider `O=C(O)C1CC(=O)N(C2CCCCC2)C1c1ccccc1` (stereo not given), for which the Potency result is “inactive” and the cell number change was -5.69%. In the same order, the values of `CCOc1ccc(S(=O)(=O)N2CCC(C(=O)N3CCN(c4ccccc4)CC3)CC2)cc1` are “inactive” and -5.41%. In the same order, the values of `CC1CN(S(=O)(=O)c2cccc(C(=O)Nc3ccccc3N3CCOCC3)c2)CC(C)O1` (stereo not given) are “inactive” and -20.3%.

`Nc1cc(OC(=O)c2c(F)cccc2Cl)nn1S(=O)(=O)c1ccccc1`: the Potency is 0.517 µM (active) and the cell number change was -4.17%. In the same order, the values of `CCN1CCN(S(=O)(=O)c2ccc(Cl)c(C(=O)N(C)Cc3ccco3)c2)CC1` are “inactive” and 2.03%. Taken in the same sequence, the figures for `COC(=O)c1cn(CC(=O)Nc2ccccc2C)c2ccccc12` were “inactive” and 8.8%. Taken in the same sequence, the figures for `CC1CCCC(NC(=O)COC(=O)c2cccs2)C1C` (stereo not given) were “inactive” and 0.184%. As for `CCCCCOc1ccc(/C=C/C(=O)NCCc2nc3ccccc3[nH]2)cc1OC`, the Potency is 13 µM (active) and the cell number change was -28.6%. Taken in the same sequence, the figures for `COc1cccc(CN2CCSCC2)c1` were “inactive” and 8.55%. `Cc1ccc(CCN=c2c([N+](=O)[O-])nn(-c3ccccc3)n2O)cc1`: the Potency result was “inactive”.

Turning to `C=CCN(C(=O)c1csnn1)C(C(=O)NC1CCCC1)c1ccccc1F` (stereo not given), the Potency result was “inactive” and the cell number change stood at -7.62%.

Consider `O=C(Cn1cccc1C(=O)c1ccccc1)NCCc1ccccc1`, for which the Potency entry is “inactive”.

For `Cc1[nH]c2ccccc2c1C(=O)C(=O)N1CCN(C(=O)c2ccco2)CC1`, the Potency entry is “inactive” and the cell number change was 27%.

Take `O=C(N/C(=C/c1ccccc1)C(=O)N1CCCCCC1)c1ccccc1`: the Potency result is “inactive” and the cell number change was 10.3%. Take `O=C(Nc1cc(S(=O)(=O)N2CCOCC2)ccc1O)c1ccco1`: the Potency result is “inactive” and the cell number change came to -13.8%. Consider `COc1cc2ccccc2cc1C(=O)NC(=S)Nc1cccc(C(=O)O)c1`, for which the Potency entry was “inactive” and the cell number change was 12.5%.

In the case of `CCn1cc(C(=O)NCCN(CC(C)C)CC(C)C)c(=O)c2cc(S(=O)(=O)N3CCOCC3)ccc21`, the Potency was 7.31 µM (active) and the cell number change was 0.403%.

Take `COC(=O)c1cn(NC(=O)c2ccncc2)c(=O)c2ccccc12`: the Potency entry was “inactive” and the cell number change came out at -18.7%. With `Cc1ccc(C(=O)OCC(=O)N2CCOCC2)cc1`, the Potency entry is “inactive” and the cell number change came out at -0.794%. Taken in the same sequence, the figures for `CC(=O)c1ccc(OCCCC(=O)Nc2cccc(S(=O)(=O)N3CCCCC3)c2)cc1` were “inactive” and -10.4%. Turning to `CC(=C/c1ccco1)/C=N/NC(=O)c1nnn(-c2nonc2N)c1CN(C)C`, the Potency result is “inactive”.

With `CC1CCC2(CC1)NC(=O)N(CC(=O)NC(=O)Nc1ccc3c(c1)OCCO3)C2=O` (stereo not given), the Potency result was “inactive” and the cell number change is 17.3%. Consider `NC(=O)c1c(NC(=O)c2ccccc2)sc2c1CCC2`, for which the Potency result is “inactive” and the cell number change was -24.3%. In the same order, the values of `CC(C)NC(=O)[C@]1(C)CCC[C@@]2(C)C3CC[C@@]4(C)C[C@]3(CCC21)CC4=O` (stereo not given in full) are “inactive” and -16.5%. Take `COc1ccccc1-c1nn(-c2ccccc2)cc1C(=O)N1CCN(C(=O)c2ccco2)CC1`: the Potency entry was “inactive” and the cell number change was 3.39%.

Turning to `CCCc1cc(=O)oc2cc(C)cc(OCC(=O)NCc3ccncc3)c12`, the Potency entry was “inactive” and the cell number change was 4.58%. In the same order, the values of `O=C(CSc1nncs1)Nc1ccc(N2CCCCC2)cc1` are “inactive” and -24%. With `CC(C)(C)c1ccc(/C=C/C(=O)N2CCOCC2)cc1`, the Potency entry is “inactive” and the cell number change was -2.69%. As to `CCc1nccn1S(=O)(=O)c1cc(OC)ccc1OC`, the Potency entry was “inactive”. As for `COc1ccc(C(=O)N/C(=C\c2cn(C)c3ccccc23)C(=O)N2CCOCC2)cc1OC`, the Potency is 23.1 µM (active) and the cell number change worked out at 9.92%. Consider `CCC1CN(C(=O)N2CCC(C(=O)NCc3ccccc3C)CC2)c2ccccc2O1` (stereo not given), for which the Potency is 3.66 µM (active) and the cell number change was -0.59%. In the same order, the values of `COc1ccc(-c2nc(CSCC(=O)N3CCC(C(N)=O)CC3)c(C)o2)cc1OC` are “inactive” and -1.8%.

Consider `CCC(=O)Nc1ccc(NC(=O)c2ccco2)c(OC)c1`, for which the Potency entry is “inactive” and the cell number change was 16%. `O=C(Nc1nccs1)c1ccc(-c2ccc(F)c(Cl)c2)o1`: the Potency is 10.3 µM (active) and the cell number change came out at -11.8%.

As to `Cc1csc(NC(=O)CSc2nc3ccccc3c3c2CCCC3)n1`, the Potency entry was “inactive” and the cell number change is 1.26%. For `O=C(CNS(=O)(=O)c1cccc2nonc12)NCc1ccc(F)cc1`, the Potency entry is “inactive”.

For the molecule `CSc1c(CC(=O)NCCCO)n(Cc2ccccc2)c2ccccc12`, the Potency entry was “inactive” and the cell number change is -1.72%. Taken in the same sequence, the figures for `COc1cccc(CNC(=O)CCl)c1` were “inactive” and 5.99%. As to `COc1ccc(C)cc1NC(=O)CCCN1C(=S)NC(C)(C)CC1C` (stereo not given), the Potency entry is “inactive” and the cell number change is -1.97%. In the same order, the values of `COCCn1nnnc1C(c1ccccn1)N1CCN(c2cccc(C)c2C)CC1` (stereo not given) are “inactive” and 1.34%. As for `Cc1ccc(NC(=O)c2sccc2C)cc1[N+](=O)[O-]`, the Potency was 8.2 µM (active) and the cell number change came out at 7.44%.

Regarding `CCc1ccc(OCC(=O)N(C)CCC#N)c(Br)c1`, the Potency entry was “inactive”.

For the molecule `OCCNCc1cc(Br)ccc1OCc1ccc(F)cc1`, the Potency entry was “inactive” and the cell number change was -0.637%. Turning to `Cc1cc(C)c(C#N)c(SCCN2CCCCC2)n1`, the Potency result was “inactive” and the cell number change was -24.3%. In the same order, the values of `Cc1ccc(-c2nc(C)sc2CC(=O)Nc2cccc(C)c2C)cc1` are “inactive” and 6.08%. In the case of `Cc1nnc(SCc2ccc(F)cc2Cl)s1`, the Potency result is “inactive” and the cell number change worked out at -1.12%.
